D1 potentiator = human D1 dopamine receptor positive modulation; HEK293 TREx D1 cells, calcium flux, dopamine EC20 potentiation; P21728; potentiation, % at 10 µM; AID 504651; actives 0.036% (n = 360,000); in the data active = potentiation above about 30%
D1 antag = human D1 dopamine receptor antagonism. P21728. HEK293 TREx D1 cells, calcium flux, dopamine EC80; hits give low values. activity change, negative = inhibition, % at 10 µM. actives 3.2% (n = 360,000). AID 504652; in the data active = activity change below about -30%
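Antagonism measured as reduced calcium response to an EC80 dopamine addition following 180 s compound pre-read; cells were inducible HEK293 Trex D1 plated overnight at 30 C, read kinetically at 1 cycle/sec.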
D1 agonist = activates the human D1 dopamine receptor. actives 1% (n = 360,000). AID 504660. activation, % at 2 µM. HEK293 T-REx D1 cells, calcium flux, agonist mode. P21728; in the data active = activation above about 30%
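Inducible HEK293 T-REx D1 cells, force-coupled to calcium signalling, were plated at 4000 cells/well with tetracycline and held overnight at 30 C. After no-wash calcium dye loading, compound-evoked calcium rise over 180 s flagged agonists.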
DRD3 antagonist = antagonists of human D3 dopamine receptor | max response, negative = inhibition, % | actives 2.5% (n = 360,000) | D3R cells, DiscoveRx beta-arrestin luminescence, antagonist mode; hits give low values; in the data active = max response below about -50%; inconclusive = no clear call, values can overlap the other calls
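Cells expressing the human receptor were seeded at 1500 cells/well, incubated overnight at 37 degrees C in 5% CO2, then exposed to library compounds with dopamine controls for 90 minutes at 37 degrees C before luminescent detection.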
ERG-DNA inh = inhibitors of human ERG Ets domain-DNA interaction; actives 0.028% (n = 370,000); Potency, µM (titrated, usually from 76.9 µM), most hits filed as inhibitors; P11308; fluorescence polarization, His-ERG Ets domain / labelled DNA; active = well fitted inhibition curve with a large enough effect in the polarisation, with a control signal flat; inconclusive = small, poorly fitted or top-dose-only effect, or effect the other way, or a change in a side signal; inactive = no such curve, though single readings can be large or run the other way; the % refers to the polarisation;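 also: polarization taken with two DNA probes labelled with fluorescein and Texas red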
Target sequence (P11308 whole entry, looked up, the tested form may be a part): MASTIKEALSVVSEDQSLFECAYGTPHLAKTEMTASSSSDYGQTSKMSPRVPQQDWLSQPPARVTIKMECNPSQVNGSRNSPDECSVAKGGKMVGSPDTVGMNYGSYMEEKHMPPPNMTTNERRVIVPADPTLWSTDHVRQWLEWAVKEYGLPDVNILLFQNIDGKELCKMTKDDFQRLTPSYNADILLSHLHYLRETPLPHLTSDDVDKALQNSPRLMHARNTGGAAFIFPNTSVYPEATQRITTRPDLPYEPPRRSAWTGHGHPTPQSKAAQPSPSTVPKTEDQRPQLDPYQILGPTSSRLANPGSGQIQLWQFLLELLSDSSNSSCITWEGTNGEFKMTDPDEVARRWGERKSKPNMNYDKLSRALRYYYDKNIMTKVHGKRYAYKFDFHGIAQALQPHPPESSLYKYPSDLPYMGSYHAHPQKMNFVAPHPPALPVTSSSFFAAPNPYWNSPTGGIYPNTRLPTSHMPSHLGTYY
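His-tagged ERG Ets domain (1 uM in the protein solution; 300mM KCl, 50mM Tris-HCl, 1mM EDTA, 1mM DTT, pH 7.5) received compound, then a probe mix of 5 nM fluorescein-DNA and 100nM Texas-615-DNA. Fluorescence polarization was read for both dyes.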
D3 ag = activates the human D3 dopamine receptor | D3R DiscoveRx beta-arrestin cells, luminescence, 90 min | actives 0.58% (n = 410,000) | AID 652048 | P35462 | max activation, %; in the data active = max activation above about 30%
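Cells at 1500/well, incubated overnight, then treated with pinned compounds (dopamine as control) for 90 min at 37 degrees C. DiscoveRx reagent added for 30 - 60 minutes at room temperature; luminescence read.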
Each line names hits and unclear results; the compound was inactive in the other large screens; ! = not active in a repeat. Compounds with a hit are over-represented: about 6.1% of the library has one in this group of screens.

COc1ccc(CCNC(=O)CNC(=O)N2CC(=O)Nc3ccccc32)cc1	none (no result: D1 potentiator, D1 antag, D1 agonist, ERG-DNA inh)
CC(C)(C)NC1=NCCNC(c2ccccc2)=C1	none (no result: D1 potentiator, D1 antag, D1 agonist, ERG-DNA inh)
COc1ccc(C(=O)N[C@H](C(=O)NCC2CCCCC2)C(C)C)cc1	D1 agonist 160
COc1cc(C(=S)N2CCN(C)CC2)ccc1OCC(=O)NCc1ccccc1	none
O=C(Nc1ccc(N2CCN(C(=O)c3ccccc3)CC2)cc1)c1ccc([N+](=O)[O-])o1	DRD3 antagonist -56
O=C(CCn1cnc2ccccc21)N=Nc1c(O)[nH]c2ccccc12	D1 antag -77
Cc1cc(C)c(OCCCNC2CCCC2)c(Br)c1	DRD3 antagonist -53
CCCCN1C(Nc2ccccc2)=NC[C@@H]1C	none
Cc1c(NC(=O)CN2C(=O)c3ccccc3S2(=O)=O)c(=O)n(-c2ccccc2)n1C	DRD3 antagonist -55
O=S(=O)(c1ccc2c(c1)OCO2)N1CCN(S(=O)(=O)c2c(F)cccc2F)CC1	none (no result: DRD3 antagonist, ERG-DNA inh, D3 ag)
S=C(N/N=C/c1ccccc1Cl)Nc1ccccc1	DRD3 antagonist -64
COc1ccc(-c2nncnn2)cc1	DRD3 antagonist -52
CCCCNCC(O)(c1ccc(Cl)cc1)c1ccc(Cl)cc1	DRD3 antagonist -87
Cc1ccc(OCCCCN2CCC(C)CC2)cc1	DRD3 antagonist inconclusive
Cc1ccc(NC(=O)c2nnn(Cc3cccc(C(F)(F)F)c3)c2N)c(C)c1	D1 antag -45 (no result: DRD3 antagonist)
NC(=O)c1c(NC(=O)c2ccccc2)sc2c1CCN(Cc1ccccc1)C2	D1 agonist 216
Cc1cc(C)nc(CCNC(=O)c2cc(COc3ccc(F)cc3F)on2)n1	D1 antag -34
CCN(CC)c1cccc(OCC(=O)N2c3ccccc3CC2C)c1 (stereo not given)	none
Cc1ccc(NC(=O)c2nnn(CC(=O)Nc3ccc4c(c3)OCO4)c2N)cc1C	none
O=C(Cn1cccc1C(=O)c1ccccc1)NCc1ccccn1	none
COC(=O)c1ccc2c(=O)n(Cc3ccc(C(=O)NCCCN4CCC(C)CC4)cc3)c(=S)[nH]c2c1	D1 antag -42
Cc1cccc(NC(=O)c2c(NC(=O)C(F)(F)F)sc3c2CCCCC3)c1	D1 antag -37, D1 agonist 34 (no result: DRD3 antagonist)
COC(=O)c1cc(Cl)c(N)cc1OC	none
Cn1c(SCc2ccccc2)nc2c1c(=O)[nH]c(=O)n2C	D1 antag -35.4
Cc1cc(=O)[nH]c(N/N=C/c2ccc(Br)s2)n1	none
CC(=O)c1ccc(OCc2cc(C(=O)NC(C)c3cnn(C)c3)no2)cc1 (stereo not given)	none
CC(C)c1ccc(N2C(=O)C3C4C=CC(CC4)C3C2=O)cc1 (stereo not given)	none
CCC(C(=O)NCc1ccco1)n1nc(C)n2c(cc3occc32)c1=O (stereo not given)	none
CC(C)CC1NC(=O)N(CC(=O)Nc2cccc(Br)c2)C1=O (stereo not given)	D1 antag -38.8
COC(=O)CSc1n[nH]c(-c2cccnc2)n1	D1 antag -34 (no result: ERG-DNA inh)
CCN(Cc1ccc(NC(C)=O)cc1)CC1CCCN(CCc2cccc(OC)c2)C1 (stereo not given)	DRD3 antagonist -51.6
Cc1ccccc1C(=O)Nc1cc(NC(=O)c2ccccc2C)cc(C(=O)O)c1	D1 antag -38
COc1ccc(CCn2c(SCCN3CCCCC3)nc3ccccc3c2=O)cc1OC	DRD3 antagonist -102.9
CS(=O)(=O)c1cccc(C(=O)NC(c2ccccc2)c2ccccc2)c1	none
Cc1[nH]c2ccccc2c1C(=O)CCl	none
COc1cc(O)c(C(CCN2CCOCC2)c2ccc(N(C)C)cc2)c(OC)c1 (stereo not given)	none
O=C(Nc1ccc(Cl)cc1)Nc1csc([N+](=O)[O-])c1	D1 antag -45
Cc1ccc(C)c(N2CCN(C(=O)c3cccc(-n4c(C)nc5cccnc54)c3)CC2)c1	none (no result: DRD3 antagonist)
Cc1ccc(S(=O)(=O)NCc2ccccc2)cc1	none
Cc1cc(=O)oc2cc(O)cc(O)c12	none (no result: D1 potentiator, D1 antag, D1 agonist)
CCOc1ccc(S(=O)(=O)N2CCOCC2)cc1NC(=O)c1ccccc1F	D3 ag 79
O=C(NCCN1CCOCC1)C(=O)NCC1OCCN1C(=O)c1ccc(Cl)cc1 (stereo not given)	none
O=C(NCCCN1CCOCC1)c1cccc(S(=O)(=O)N2CCc3ccccc3C2)c1	DRD3 antagonist -56.7
Cc1cc(Cl)ccc1NC(=S)NCc1ccccc1Cl	D1 antag -32
CCOC(=O)c1ccc(NC(=O)c2ccc(OC(C)C)c(OC)c2)cc1	D1 antag -32.1
Cc1sc2ccccc2c1CNC[C@H]1O[C@@H](n2cnc(C(N)=O)n2)[C@H](O)[C@@H]1O	D3 ag 47.9 (no result: D1 potentiator, D1 antag, D1 agonist)
COc1ccc(-n2cnc3cc(NS(=O)(=O)c4ccccc4)ccc32)cc1	DRD3 antagonist -87 (no result: ERG-DNA inh)
O=C(COC(=O)c1ccc(F)cc1)NCC1CCCCC1	none (no result: D1 potentiator, D1 antag, D1 agonist)
COc1ccc(C)cc1NC(=O)C(NS(=O)(=O)c1cccs1)c1ccccc1 (stereo not given)	D1 antag -35 (no result: DRD3 antagonist)
CCC(C(=O)NCc1ccc(OC)c(OC)c1)n1nc(C)c2c(C)n(-c3ccc(C)cc3)nc2c1=O (stereo not given)	none (no result: DRD3 antagonist)
CCOC(=O)C(=O)Nc1cc([N+](=O)[O-])ccc1C	none
O=C(c1ccccc1-c1ccccc1)N1CCCCC1	none
CC1CN(CCCCOc2ccc(C(C)C)cc2)CC(C)O1 (stereo not given)	DRD3 antagonist -63
CS(=O)(=O)c1ccc2nc(NC(=O)Nc3ccc(Cl)c(Cl)c3)sc2c1	D3 ag 55
CCOc1ccc(-n2cc(-c3ccccc3)c3c(N4CCN(c5ccccc5OC)CC4)ncnc32)cc1	D1 antag -32 (no result: DRD3 antagonist)
CC(C)c1nccn1CCC(=O)O	D1 antag -43.6
O=C(Nc1nc(-c2ccc3c(c2)OCCO3)cs1)c1ccc(Br)o1	none (no result: D1 potentiator, D1 antag, D1 agonist, ERG-DNA inh)
O=C(Nc1ccc(F)c(Cl)c1)C1CC(=O)N(Cc2ccccc2)C1 (stereo not given)	none (no result: D1 potentiator, D1 antag, D1 agonist)
Cc1ccc(SC(C)C(=O)Nc2ccc(S(=O)(=O)N3CCOCC3)cc2)cc1 (stereo not given)	D1 agonist 46
CCN(CCNC(=O)CCCn1nc(C)n2c(cc3sccc32)c1=O)c1ccccc1	none (no result: D1 potentiator)

High-throughput results deposited in PubChem by National Center for Advancing Translational Sciences (NCATS).
